# Reference: PubChem BioAssay AID1159577 (Broad Institute, 2015)
# Among all 1,300 compounds or so, about 240 (18%) were called active. Roughly 8% stayed inconclusive and do not appear here. Not all results are given here. Entries with a potency or affinity are not part of this list. A number with no mark means an inactive call. No rule for the calls is given here.
# Experiment: HepG2 cell cytotoxicity, dose response, cytotoxicity control, cherry-picked samples (AID 1159577);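 also: 0% = neutral control wells and -100% = positive control wells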
# Details: HepG2 cytotoxicity counterscreen, plate reader; series mostly up to 19.5 µM; activity change, negative = cytotoxicity: at the top concentration
row,Structure (SMILES),"activity change, negative = cytotoxicity"
1,C[C@H](CO)N1C[C@H](C)[C@@H](CN(C)C(=O)c2ccc(F)cc2)Oc2ncc(/C=C/c3ccccc3)cc2C1=O,27.8%
2,C[C@@H]1CN([C@@H](C)CO)S(=O)(=O)c2ccc(C#CC3(O)CCCC3)cc2O[C@H]1CN(C)C(=O)c1ccccc1,23.2%
3,CN1c2ccc(-c3cccc(F)c3)cc2[C@@H]2[C@@H](CCN2C(=O)C2CC2)[C@@H]1CO,11.9%
4,N#C[C@H]1[C@@H](c2ccccc2-c2ccccc2F)[C@@H](CO)N1C(=O)C1CCOCC1,16%
5,CO[C@@H]1CN(C)C(=O)c2ccc(NC(=O)Nc3ccc(C(F)(F)F)cc3)cc2OC[C@H](C)NC[C@H]1C,-28.1%
6,CO[C@H]1CN(C)C(=O)c2ccc(NC(=O)Nc3ccc(C(F)(F)F)cc3)cc2OC[C@H](C)NC[C@H]1C,-23.7%
7,CO[C@@H]1CN(C)C(=O)c2ccc(NC(=O)Nc3ccc(C(F)(F)F)cc3)cc2OC[C@@H](C)NC[C@@H]1C,-17.8% [at 21 µM]
8,CO[C@H]1CN(C)C(=O)c2ccc(NC(=O)Nc3ccc(C(F)(F)F)cc3)cc2OC[C@@H](C)NC[C@@H]1C,-22.1%
9,Cc1ccc(-c2ccccc2[C@H]2[C@@H](C#N)N(C(=O)NC3CCCC3)[C@H]2CO)cc1,9.07% [at 21 µM]
10,COc1ccc(S(=O)(=O)N(C)C[C@@H]2Oc3cc(-c4ccccc4OC)ccc3S(=O)(=O)N([C@H](C)CO)C[C@H]2C)cc1,10.8%
11,CCCC(=O)Nc1ccc2c(c1)OC[C@H](C)N(Cc1ccc(-c3ccccn3)cc1)C[C@H](C)[C@H](OC)CN(C)C2=O,19.9%
12,CO[C@@H]1CN(C)C(=O)c2ccc(NC(=O)C3CC3)cc2OC[C@@H](C)N(Cc2cccc(F)c2)C[C@H]1C,-15.8%
13,CCC(=O)Nc1ccc2c(c1)C(=O)N(C)C[C@H](OC)[C@H](C)CN(Cc1cccc(F)c1)[C@@H](C)CO2,-7.08%
14,COc1ccc(CN(C)C[C@@H]2OCc3cn(nn3)CCCC(=O)N([C@H](C)CO)C[C@H]2C)cc1,9.36%
15,COc1ccccc1CN1C[C@@H](C)[C@H](OC)CN(C)C(=O)c2cc(NC(=O)Nc3ccccc3OC)ccc2OC[C@H]1C,-9.22% [at 21 µM]
16,C[C@@H]1CN([C@H](C)CO)S(=O)(=O)c2ccc(C#Cc3ccccc3F)cc2O[C@H]1CN(C)C(=O)c1ccc2c(c1)OCO2,11%
17,COc1cccc(C(=O)Nc2ccc3c(c2)C(=O)N(C)C[C@@H](OC)[C@H](C)CN(CCc2ccccc2)[C@H](C)CO3)c1,11%
18,C/C=C/c1ccc2c(c1)[C@H]1[C@H](CCN1C(=O)c1ccc(F)cc1)[C@H](CO)N2,3.75%
19,O=C(Nc1ccccc1F)N1C[C@@H]2[C@H](c3ccccc31)[C@H](CO)N2C(=O)C1CCOCC1,10.4%
20,COc1ccc2c3c([nH]c2c1)[C@@H](CO)N(Cc1cc(F)ccc1F)CC31CN(C(=O)C2CCC2)C1,-20.9%
21,CN(C)C(=O)c1ccc(-c2cccc(-c3nc(C(=O)NC4CCCC4)cc4c3[C@H](CCO)N([S@@](=O)C(C)(C)C)C4)c2)cc1,-9.78% [at 21 µM]

row,Structure (SMILES),"activity change, negative = cytotoxicity"
1,CO[C@@H]1CN(C)C(=O)c2ccc(NC(=O)Nc3cccc(F)c3)cc2OC[C@H](C)NC[C@H]1C,-1.59%
2,CO[C@H]1CN(C)C(=O)c2ccc(NC(=O)c3cccc(Oc4ccccc4)c3)cc2OC[C@@H](C)NC[C@H]1C,-8.04%
3,COc1ccc(-c2ccc3c(c2)[C@H]2[C@H](CCN2Cc2ccncc2)[C@@H](CO)N3)cc1,2.93% [at 21 µM]
4,CN1C(=O)c2cc(NC(=O)c3cccc(F)c3)ccc2OC[C@H]2O[C@H](CC(=O)NCC3CCCCC3)CC[C@H]21,-15.7%
5,CC(C)NC(=O)Nc1ccc2c(c1)C(=O)N(C)[C@H]1CC[C@H](CC(=O)Nc3ccccc3)O[C@H]1CO2,11.6%
6,CC(C)(C)[S@@](=O)N1Cc2cc(C(=O)N[C@@H]3CCN(Cc4ccccc4)C3)nc(-c3cccc(-c4ccncc4)c3)c2[C@H]1CCO,18.4%
7,COc1cccc(-c2ccc3c(c2)[C@@H]2[C@@H](CCN2S(=O)(=O)c2cn(C)cn2)[C@@H](CO)N3)c1,2.19%
8,N#Cc1ccc(-c2ccc3c(c2)[C@H]2[C@H](CCN2C(=O)C2CCCC2)[C@H](CO)N3)cc1,-4.02%
9,O=C(C[C@H]1CC[C@@H]2[C@H](COC[C@H](O)CN2Cc2cc(F)ccc2F)O1)N[C@@H]1CCN(Cc2ccccc2)C1,2.15%
10,COc1ccc2c3c([nH]c2c1)[C@@H](CO)N(Cc1nccs1)CC31CCN(Cc2nccs2)CC1,-9.57%
11,COc1cccc(CN2CC3(CCN(Cc4ccccn4)CC3)c3c([nH]c4cc(OC)ccc34)[C@@H]2CO)c1,-5.33%
12,COc1ccc2c3c([nH]c2c1)[C@H](CO)N(Cc1ccccc1)CC31CCN(CC2CC2)CC1,-13.9%
13,COc1ccc2c3c([nH]c2c1)[C@@H](CO)N(Cc1ccc(Cl)cc1)CC31CCN(Cc2nccs2)CC1,-16.6%
14,COc1ccc2c3c([nH]c2c1)[C@H](CO)N(Cc1ccc(F)cc1)CC31CCN(Cc2ccccn2)CC1,3.33%
15,COc1ccc2c3c([nH]c2c1)[C@H](CO)N(Cc1ccncc1)CC31CN(Cc2ccc(-c3ccccn3)cc2)C1,-10.6%
16,C[C@@H]1CN([C@H](C)CO)C(=O)c2cc(NC(=O)CCC(F)(F)F)ccc2O[C@H]1CN(C)C(=O)NC1CCCCC1,8.28%
17,O=C(C1CCCC1)N1CC[C@@H]2[C@H](CO)Nc3ccc(Br)cc3[C@@H]21,-29.2% [at 21 µM]
18,COc1ccc2c3c([nH]c2c1)[C@H](CO)N(Cc1ccccc1Cl)CC31CN(C(C)=O)C1,-0.4%
19,CC(C)(C)[S@@](=O)N1Cc2cc(C(=O)NC3CCC3)nc(-c3cccc(Br)c3)c2[C@H]1CCO,-20.4%
20,C[C@@H]1CN([C@@H](C)CO)C(=O)c2cccc(NC(=O)Nc3cccc4ccccc34)c2O[C@H]1CN(C)C(=O)NC1CCCCC1,-0.959% [at 16 µM]
21,COc1ccc2c3c([nH]c2c1)[C@H](CO)N(Cc1ccccc1F)CC31CN(C(=O)C2CCC2)C1,15.1%
